# Experiments:
# Assay in all cases: DAPPL (digital affinity profiling via proximity ligation, sequencing); 10 mM Tris-HCl pH 7.5, 50 mM NaCl, 1 mM DTT, 4% glycerol, room temperature, 30 min; GST-TFs on glutathione beads, 16-mer random dsDNA library, 0.1% formaldehyde crosslink after washing; high values mean tight binding
# Conditions in all cases: protein: recombinant; tags: N-terminal GST; dsDNA, one strand shown
# [1] = target: T1, FLI1 (Homo sapiens, UniProt Q01543 1-452)
# T1 sequence: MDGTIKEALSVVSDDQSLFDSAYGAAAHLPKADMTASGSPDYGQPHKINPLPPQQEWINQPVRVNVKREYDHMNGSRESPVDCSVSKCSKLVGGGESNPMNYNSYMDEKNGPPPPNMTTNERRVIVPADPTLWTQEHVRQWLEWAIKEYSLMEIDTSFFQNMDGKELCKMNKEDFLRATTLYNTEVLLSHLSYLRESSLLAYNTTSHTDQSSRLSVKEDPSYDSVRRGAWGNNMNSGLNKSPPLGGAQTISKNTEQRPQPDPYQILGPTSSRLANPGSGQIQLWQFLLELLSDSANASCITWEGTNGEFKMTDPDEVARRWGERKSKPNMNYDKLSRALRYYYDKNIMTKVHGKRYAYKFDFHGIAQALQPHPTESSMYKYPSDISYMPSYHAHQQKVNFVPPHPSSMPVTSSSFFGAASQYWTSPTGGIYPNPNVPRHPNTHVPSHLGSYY
# Procedure, shortened: (§1)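 Binding signal is defined as a hexamer's read frequency for one factor over its frequency for the tag-only sample. To obtain reads, GST-fused human transcription factors were expressed in yeast, captured on glutathione beads, barcoded with DNA and pooled with that sample. Pools met 200 nmole of a 16-mer random double-stranded DNA library in Tris/NaCl/DTT/glycerol buffer for 30 min at room temperature before washing, 0.1% formaldehyde crosslinking, proximity ligation (BsaI/T4 ligase, 1 h, 37 °C), PCR and Illumina NextSeq500 sequencing.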
# [2] = target: T2, ELK1 (Homo sapiens, UniProt P19419 1-428)
# T2 sequence: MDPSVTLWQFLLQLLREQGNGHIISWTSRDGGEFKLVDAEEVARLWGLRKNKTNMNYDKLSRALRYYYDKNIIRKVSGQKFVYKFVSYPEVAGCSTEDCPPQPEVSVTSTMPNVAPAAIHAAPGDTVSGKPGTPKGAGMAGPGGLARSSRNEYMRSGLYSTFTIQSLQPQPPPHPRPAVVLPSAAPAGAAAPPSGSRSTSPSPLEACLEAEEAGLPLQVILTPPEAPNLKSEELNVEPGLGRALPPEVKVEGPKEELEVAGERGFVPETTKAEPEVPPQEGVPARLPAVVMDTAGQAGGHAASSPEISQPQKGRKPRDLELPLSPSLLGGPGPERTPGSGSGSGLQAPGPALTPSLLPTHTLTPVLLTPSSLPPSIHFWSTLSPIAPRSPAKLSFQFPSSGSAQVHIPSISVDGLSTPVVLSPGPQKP
# Procedure, shortened: as §1
# [3] = target: T3, GABPA (Homo sapiens, UniProt Q06546 1-454)
# T3 sequence: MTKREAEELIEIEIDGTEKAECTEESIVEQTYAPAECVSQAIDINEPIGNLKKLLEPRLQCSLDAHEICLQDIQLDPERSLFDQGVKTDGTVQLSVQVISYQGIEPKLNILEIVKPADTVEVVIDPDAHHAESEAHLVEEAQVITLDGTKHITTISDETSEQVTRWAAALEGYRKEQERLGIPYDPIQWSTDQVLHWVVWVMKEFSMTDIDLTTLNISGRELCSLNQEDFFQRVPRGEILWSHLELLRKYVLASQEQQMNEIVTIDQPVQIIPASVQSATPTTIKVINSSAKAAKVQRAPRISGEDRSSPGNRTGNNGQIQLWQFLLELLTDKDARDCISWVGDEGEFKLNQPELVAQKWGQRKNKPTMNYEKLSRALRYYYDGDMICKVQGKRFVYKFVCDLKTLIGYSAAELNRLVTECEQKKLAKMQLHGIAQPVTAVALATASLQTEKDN
# Procedure, shortened: as §1
# [4] = target: T4, ERG (Homo sapiens, UniProt P11308 1-479)
# T4 sequence: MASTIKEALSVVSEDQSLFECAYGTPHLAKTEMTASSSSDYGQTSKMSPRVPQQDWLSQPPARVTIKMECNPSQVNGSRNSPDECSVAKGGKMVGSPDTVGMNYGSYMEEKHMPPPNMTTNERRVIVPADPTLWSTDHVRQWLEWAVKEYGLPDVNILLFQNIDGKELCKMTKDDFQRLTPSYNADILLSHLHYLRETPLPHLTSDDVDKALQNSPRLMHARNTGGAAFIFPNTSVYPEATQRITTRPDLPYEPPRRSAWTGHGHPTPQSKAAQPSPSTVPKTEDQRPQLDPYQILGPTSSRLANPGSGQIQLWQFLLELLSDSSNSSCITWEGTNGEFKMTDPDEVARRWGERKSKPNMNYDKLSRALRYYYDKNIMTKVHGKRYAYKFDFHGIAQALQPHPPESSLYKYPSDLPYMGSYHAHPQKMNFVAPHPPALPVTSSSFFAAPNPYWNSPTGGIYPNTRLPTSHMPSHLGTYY
# Procedure, shortened: as §1
# [5] = target: ELF1 (Homo sapiens, UniProt P32519 1-619)
# Procedure, shortened: as §1
# [6] = target: T5, EHF (Homo sapiens, UniProt Q9NZC4 1-300)
# T5 sequence: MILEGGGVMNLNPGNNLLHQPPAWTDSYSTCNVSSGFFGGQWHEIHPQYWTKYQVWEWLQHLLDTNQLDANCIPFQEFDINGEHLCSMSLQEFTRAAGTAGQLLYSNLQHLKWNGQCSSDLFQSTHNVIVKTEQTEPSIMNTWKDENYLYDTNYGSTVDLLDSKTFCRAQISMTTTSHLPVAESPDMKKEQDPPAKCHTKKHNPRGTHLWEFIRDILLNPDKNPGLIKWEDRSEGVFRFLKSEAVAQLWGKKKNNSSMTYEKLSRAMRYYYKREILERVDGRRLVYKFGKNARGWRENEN
# Procedure, shortened: as §1
# [7] = target: SPI1 (Homo sapiens, UniProt P17947 1-270)
# Procedure, shortened: as §1
# [8] = target: SPIB (Homo sapiens, UniProt Q01892 1-262)
# Procedure, shortened: as §1
# [9] = target: T6, ELK3 (Homo sapiens, UniProt P41970 1-407)
# T6 sequence: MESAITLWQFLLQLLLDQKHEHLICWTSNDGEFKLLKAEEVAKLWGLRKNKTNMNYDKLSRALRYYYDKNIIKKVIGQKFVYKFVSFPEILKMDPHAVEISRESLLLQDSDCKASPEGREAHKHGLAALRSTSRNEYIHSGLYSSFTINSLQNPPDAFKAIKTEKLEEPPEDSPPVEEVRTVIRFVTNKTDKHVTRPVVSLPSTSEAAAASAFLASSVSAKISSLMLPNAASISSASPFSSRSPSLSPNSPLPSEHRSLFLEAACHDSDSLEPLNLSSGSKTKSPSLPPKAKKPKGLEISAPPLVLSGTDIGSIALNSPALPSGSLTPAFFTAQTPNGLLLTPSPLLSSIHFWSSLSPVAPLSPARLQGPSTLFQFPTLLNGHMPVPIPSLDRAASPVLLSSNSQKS
# Procedure, shortened: as §1
# [10] = target: ETV5 (Homo sapiens, UniProt P41161 1-510)
# Procedure, shortened: as §1
# Chain of SPIB (Q01892 whole entry): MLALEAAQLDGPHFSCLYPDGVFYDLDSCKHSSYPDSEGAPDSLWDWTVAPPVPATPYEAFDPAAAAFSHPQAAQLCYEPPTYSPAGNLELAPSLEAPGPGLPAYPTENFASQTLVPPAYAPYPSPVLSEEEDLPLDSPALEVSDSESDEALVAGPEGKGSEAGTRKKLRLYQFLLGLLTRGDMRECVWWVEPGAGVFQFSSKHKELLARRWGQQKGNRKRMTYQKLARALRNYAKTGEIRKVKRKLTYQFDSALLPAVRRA
# Chain of ETV5 (P41161 whole entry): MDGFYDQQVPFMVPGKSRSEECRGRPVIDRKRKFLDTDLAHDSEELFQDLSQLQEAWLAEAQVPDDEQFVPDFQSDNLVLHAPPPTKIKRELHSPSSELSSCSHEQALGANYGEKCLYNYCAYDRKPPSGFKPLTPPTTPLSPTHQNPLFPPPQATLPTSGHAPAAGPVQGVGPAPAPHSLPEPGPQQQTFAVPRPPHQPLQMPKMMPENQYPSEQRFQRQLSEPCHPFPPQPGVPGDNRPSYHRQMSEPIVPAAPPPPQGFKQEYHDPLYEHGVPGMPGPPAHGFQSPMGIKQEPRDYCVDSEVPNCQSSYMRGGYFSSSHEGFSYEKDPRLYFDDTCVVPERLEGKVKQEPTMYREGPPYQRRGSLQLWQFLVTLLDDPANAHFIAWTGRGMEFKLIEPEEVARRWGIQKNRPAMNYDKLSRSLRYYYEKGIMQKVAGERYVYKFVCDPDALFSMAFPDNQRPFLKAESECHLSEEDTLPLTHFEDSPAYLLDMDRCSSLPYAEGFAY
# Chain of ELF1 (P32519 whole entry): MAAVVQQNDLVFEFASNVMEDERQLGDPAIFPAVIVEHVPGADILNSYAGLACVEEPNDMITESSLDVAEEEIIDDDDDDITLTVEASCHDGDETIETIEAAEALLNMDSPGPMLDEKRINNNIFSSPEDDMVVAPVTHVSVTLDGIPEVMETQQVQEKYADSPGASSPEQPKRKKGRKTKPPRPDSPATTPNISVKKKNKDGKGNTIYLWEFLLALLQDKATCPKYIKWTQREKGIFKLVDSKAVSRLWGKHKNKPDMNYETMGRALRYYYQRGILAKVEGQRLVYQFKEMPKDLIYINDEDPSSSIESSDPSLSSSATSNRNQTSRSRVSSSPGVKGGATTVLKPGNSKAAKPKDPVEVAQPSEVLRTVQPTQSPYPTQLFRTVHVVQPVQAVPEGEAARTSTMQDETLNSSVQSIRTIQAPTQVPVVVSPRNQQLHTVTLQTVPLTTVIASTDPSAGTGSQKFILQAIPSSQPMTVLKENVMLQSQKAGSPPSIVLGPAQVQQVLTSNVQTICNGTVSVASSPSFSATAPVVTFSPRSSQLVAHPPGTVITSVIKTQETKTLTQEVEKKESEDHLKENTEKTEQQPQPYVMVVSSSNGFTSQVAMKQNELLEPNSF
sequence,measurement,setting,value
CCAACC,binding signal,[1],"1.12 fold enrichment (6-mer frequency, TF over GST control)"
same,binding signal,[2],"1.1 fold enrichment (6-mer frequency, TF over GST control)"
same,binding signal,[3],"1.01 fold enrichment (6-mer frequency, TF over GST control)"
same,binding signal,[4],"1.09 fold enrichment (6-mer frequency, TF over GST control)"
same,binding signal,[5],"1.16 fold enrichment (6-mer frequency, TF over GST control)"
same,binding signal,[6],"1.04 fold enrichment (6-mer frequency, TF over GST control)"
same,binding signal,[7],"1.11 fold enrichment (6-mer frequency, TF over GST control)"
same,binding signal,[8],"1.06 fold enrichment (6-mer frequency, TF over GST control)"
same,binding signal,[9],"1.06 fold enrichment (6-mer frequency, TF over GST control)"
same,binding signal,[10],"1.01 fold enrichment (6-mer frequency, TF over GST control)"

# — PMC7862700, “An all-to-all approach to the identification of sequence-specific readers for epigenetic DNA modifications on cytosine”
